Screening data as filed in PubChem BioAssay.
FBW7 act: human FBW7 E3 ligase activation, primary screen. AID 1259310. 650,000 tested, 0.13% active. AlphaScreen FBW7–phospho-cyclin E peptide binding, activator screen. normalized activity (activation), % at 26.1 µM. Q969H0; in the data active means normalized activity above about 1.9%;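 further: purified mutant Fbw7 with reduced substrate affinity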
MITF inh: blocks human microphthalmia-associated transcription factor; O75030; AlphaScreen MITF homodimerization, bead proximity signal; inhibition, % at 2.6 µM; 650,000 tested, 0.91% active; AID 1259374; in the data active means inhibition above about 50%;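 further: 0% = vehicle wells with protein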
GPR151 activ: human GPR151 activation; Q8TDV0; PathHunter beta-arrestin GPR151 cells, luminescence; activation, % at 11.2 µM; 650,000 tested, 1% active; in the data active means activation above about 4.9%;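 further: 0% = median of compound wells and 100% = cells with positive control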
Target sequence (Q8TDV0 whole entry, looked up): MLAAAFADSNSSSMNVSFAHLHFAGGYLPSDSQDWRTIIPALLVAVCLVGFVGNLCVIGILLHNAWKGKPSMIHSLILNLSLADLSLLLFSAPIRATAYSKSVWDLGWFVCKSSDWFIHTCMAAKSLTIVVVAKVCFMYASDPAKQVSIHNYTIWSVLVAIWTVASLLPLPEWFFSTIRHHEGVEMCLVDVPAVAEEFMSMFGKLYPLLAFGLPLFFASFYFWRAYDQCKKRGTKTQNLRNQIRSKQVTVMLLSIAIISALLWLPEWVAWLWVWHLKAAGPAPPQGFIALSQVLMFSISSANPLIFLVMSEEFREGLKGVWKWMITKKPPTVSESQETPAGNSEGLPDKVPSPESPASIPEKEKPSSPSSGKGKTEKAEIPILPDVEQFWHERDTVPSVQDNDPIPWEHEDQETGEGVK
TEAD-YAP block: TEAD-YAP interaction inhibition; 640,000 tested, 1.4% active; inhibition, % at 9.12 µM; HEK-TIYL cells, TEAD-Gal4/YAP UAS-luciferase luminescence; in the data active means inhibition above about 32%;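 further: 0% = median of test compound wells and 100% = reference inhibitor wells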
GPR151 confirm: confirmation of human GPR151 activators. shares compounds with GPR151 activ. GPR151 PathHunter beta-arrestin cells, luminescence, 90 min; % of EA-reagent control over plate median. activation, % at 11.2 µM. 6,700 tested, under 10 active. AID 1508609;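 active means mean percent activation across replicates above the confirmation screen cutoff of 4.91%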
GPR119 counter: GPR119 activation, counter-screen for GPR151 activators | AID 1508611 | 6,700 tested, 0.3% active | activation, % at 11.2 µM | GPR119 PathHunter beta-arrestin cells, luminescence, 90 min; 0 = compound-well median, 100 = enzyme-acceptor control | shares compounds with GPR151 activ;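 active means mean percent activation in the counterscreen above 29.09%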;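 further: counterscreen on off-target GPR119 to flag nonselective hits from the GPR151 activator screen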
* marks the source's active call; other numbers are inactive results; . = no result given; ! = not active in a repeat. Most compounds without a hit are left out; they make up all but 3.4% or so of the library.

SMILES	FBW7 act	MITF inh	GPR151 activ	TEAD-YAP block	GPR151 confirm	GPR119 counter
CCn1c(COc2cccc(C)c2)nnc1SCC(=O)Nc1cccc(C(=O)O)c1	0	4	6.3*	0	0	3
CC1CC(C)CN(C(=O)c2cccc3ccccc23)C1 (stereo unspecified)	0	7	-1	-1	.	.
C/C(N)=C(/C#N)C(=O)CSc1nnc(N)s1	0	4	2	-1	.	.
CC(=O)N(/N=C1\Sc2ccccc2C1=O)c1ccc(Br)cc1	0	27	0	-12	.	.
C=CCn1c(CNC(=O)c2ccco2)nnc1SCC(=O)Nc1cccc(F)c1	0	3	7.3*	2	1	1
O=C(Nc1ccc2c(c1)N(C(=O)c1ccco1)CC2)c1cccs1	0	1	1	-13	.	.
CCOC(=O)C1=C(C)N=c2s/c(=C\c3ccc(OCc4ccc(Cl)cc4)c(OC)c3)c(=O)n2C1c1ccc(Cl)cc1 (stereo unspecified)	0	-8	1	-25	.	.
COc1ccc(OC)c(-n2c(CN3CCC(C(N)=O)CC3)nc3ccccc3c2=O)c1	0	5	5.6*	15	0	-11
Cc1cc(C)nc(N2CCC(C(=O)Nc3ccc(Cl)cc3Cl)CC2)n1	0	6	9.5*	-9	0	7
COc1cccc(C(=O)N2CCN(C)CC2)c1OC	0	14	-1	5	.	.
Cc1ccccc1-c1nnc(SCC(=O)N2CCN(c3ccccc3)CC2)o1	0	5	6.5*	12	1	6
CC(Oc1cccc(Cl)c1)C(=O)NC1CCCCC1 (stereo unspecified)	0	0	0	-2	.	.
CC1CCCC(C)N1C(=O)c1cc2nc(-c3cccs3)cc(C(F)(F)F)n2n1 (stereo unspecified)	0	1	5.4*	6	-1	3
CC(=O)N1N=C(c2ccccc2)CC1c1cn(-c2ccccc2)nc1-c1ccc(C)cc1 (stereo unspecified)	0	8	6.0*	-6	0	-6
C/C=C(\C)CN1C[C@H](NC(=O)c2ccc(OC)cc2)C[C@H]1C(=O)OC	0	-16	-1	-6	.	.
CN(Cc1ccccc1)C(=O)CCC1CCN(C(=O)c2cc[n+]([O-])cc2)CC1	0	14	5.6*	0	1	6
O=C(NCc1ccccc1Cl)c1ccc2nc(-c3ccccc3)c(-c3ccccc3)nc2c1	0	9	-1	-8	.	.
Cc1ccc(C2=Nn3c(C)nnc3SC2)cc1	0	-4	2	15	.	.
CCC(=O)N(/C=C1\Sc2ccccc2C1=O)c1ccccc1	1	18	-3	-1	.	.
COc1ccc(-c2nnc3ccc(SCC(=O)NC4CCCC4)nn23)cc1	0	-8	0	-9	.	.
O=[N+]([O-])c1cccc(S(=O)(=O)NC23CC4CC(CC(C4)C2)C3)c1	0	4	5.3*	1	1	14
Cc1ccc(NC(=O)/C(=C/c2cccc([N+](=O)[O-])c2)NC(=O)c2cccs2)c(Br)c1	0	16	6.9*	4	5.5*	-4
C/C(=C/c1ccccc1)C(=O)Nc1ccc(S(N)(=O)=O)cc1	0	-3	5.0*	-44	0	-8
COc1ccc(/C=C2\C=C(c3ccccc3)N(c3ccccc3Br)C2=O)cc1	0	10	-1	24	.	.
CC1CCN(c2c(NCc3ccc(C(=O)NCCc4ccccc4)cc3)c(=O)c2=O)CC1	0	3	5.2*	-9	1	-8
SMILES	FBW7 act	MITF inh	GPR151 activ	TEAD-YAP block	GPR151 confirm	GPR119 counter
CC(C)(C)C1CCc2c(sc3nc(CC(=O)c4ccc(Cl)cc4)n(-c4ccccc4)c(=O)c23)C1 (stereo unspecified)	1	21	0	9	.	.
Cc1cccc(NS(=O)(=O)c2cc3c(cc2Cl)NC(=O)CO3)c1	0	10	-1	0	.	.
COc1cc(NC(=O)c2cc(Br)ccc2Cl)ccc1N1CCCC1=O	0	10	5.0*	9	1	8
O=C(COc1ccccc1)Oc1ccc2nc(N3CCCC3)sc2c1	0	7	9.1*	-41	-4	-27
Cc1csc(NC(=O)CSCC(=O)Nc2ccccc2)n1	0	-9	6.9*	-8	1	6
Cc1nn(C)c(C)c1-c1nc(C(=O)NC2CCN(Cc3ccccc3)CC2)cs1	0	8	8.7*	-16	0	-7
Cc1cc(-c2ccccc2)n(-c2cc(Nc3ccccc3)ncn2)n1	0	5	5.1*	0	1	6
O=C(Cc1ccccc1[N+](=O)[O-])NCCSc1ccc(Cl)cc1	-1	4	-1	6	.	.
Cc1oc(-c2ccccc2Cl)nc1CS(=O)CC(=O)NCc1ccccn1 (stereo unspecified)	1	-4	0	2	.	.
CCOc1ccccc1NC(=O)c1ccc(F)c(S(=O)(=O)N2CCN(c3ccccc3F)CC2)c1	0	-3	-1	1	.	.
COC(=O)c1cc(NC(C)=O)c(Cl)c(NC(C)=O)c1	0	26	-1	4	.	.
CCC(C)NC(=O)c1ccc2c(c1)nc(C)n2-c1cc(OC)c(OC)c(OC)c1 (stereo unspecified)	1	12	-2	-4	.	.
Cc1cccc(C)c1OCC(=O)Nc1ccc(C(N)=O)cc1	0	-3	0	-4	.	.
Cc1nonc1NC(=O)CSc1nc(Cc2ccccc2)nc2ccccc12	0	-8	10*	0	0	3
CCCCNCCOCCOc1c(C)cccc1Cl	0	46	4	11	.	.
Cc1ccc2nc(Cl)c3cc(C(=O)N=C4NC(=O)CN4C)sc3c2c1	0	0	6.1*	2	0	4
O=C(Nc1cccnc1)c1cc2n(n1)C(C(F)(F)F)CC(c1ccc(Cl)cc1)N2 (stereo unspecified)	0	-5	5.0*	-23	1	3
Cc1ccc(CN(C)C(=O)CCl)c(C)c1	0	0	-1	3	.	.
COc1ccc(Cl)cc1-c1nc(C=Nc2cc([N+](=O)[O-])ccc2C)c(O)o1	0	8	1	7	.	.
CCn1ccnc1CN1CCN(Cc2ccc(F)cc2)C(CCO)C1 (stereo unspecified)	0	-1	13*	-5	1	-1
CC(C)c1nc(CNCc2c(C(=O)N3CCCN(C)CC3)nc3sccn23)cs1	0	10	6.9*	-1	0	1
Cc1nc(NC2=NCN(Cc3cccnc3)CN2)nc2ccccc12	0	13	7.7*	4	0	3
COc1cc(S(=O)(=O)NCc2cccnc2)ccc1Cl	0	1	-1	8	.	.
O=[N+]([O-])c1cccc(C2SCCN2S(=O)(=O)c2ccc(Br)cc2)c1 (stereo unspecified)	0	12	5.8*	5	-1	-17
CC(=O)Nc1cccc(-c2csc(Nc3ccccc3Cl)n2)c1	0	1	5.0*	-67	0	5
O=S(=O)(c1ccc(-c2csc(Nc3ccc(I)cc3)n2)cc1)N1CCOCC1	0	12	1	1	.	.
